From ChEMBL document CHEMBL4513216, “Probing the Open Global Health Chemical Diversity Library for Multistage-Active Starting Points for Next-Generation Antimalarials” (ACS Infect Dis, 2020)
Out of some 69,000 compounds screened, about 8,600 (12%) showed an effect of 50% or more. For the sample, strong results were picked, then their nearest neighbours and some compounds at random.

These compounds were tested on Plasmodium berghei (assay: Screen against P. berghei liver stage (PbLuc), transformed with Luciferase, at 10uM). Details: tested at 10 uM.
Format: functional, HepG2

Compound	INHIBITION [%]
CC(C)(C)n1ncc2c1NC(=O)CC2c1cccc(O)c1 (stereo not drawn)	-5.22
O=C(Nc1ncnc2c1CCC2)c1ccc2c(c1)OCO2	-19.7
COCCO[C@H]1CCN(C(=O)c2ccc[nH]2)[C@H]1Cc1ccncc1	42.6
N#Cc1ccc(OCCNCCn2cccn2)cc1	27.6
O=C(c1ccno1)N1CCOC[C@H](Oc2ccccc2)C1	25.3
CCS(=O)(=O)NC(CCSC)C(=O)Nc1ccccc1C (stereo not drawn)	20
CCN1CCN(C(=O)NCCOc2ccc3c(c2)OCO3)CC1	2.63
COCCN1CCC(CN(CC2CCCO2)C(=O)CNC(C)=O)CC1 (stereo not drawn)	50.2
Cc1cc(C)n(CCCNC(=O)NCc2c(C)cc(C)[nH]c2=O)n1	38.9
Cn1cc(CN2CCCC(CCc3ccc(F)c(F)c3)C2)cn1 (stereo not drawn)	38.6
CN(C)S(=O)(=O)N1CCN(c2ccnc(N3CCCC3)n2)CC1	5.14
CCN(C(=O)Cn1cc(Cl)cn1)c1ccccc1	4.81
Cn1nccc1C(=O)N1CCC(c2ncc(Cl)cc2S(C)(=O)=O)CC1	30.4
NCC(c1ccc(Cl)cc1)N1CCc2sccc2C1 (stereo not drawn)	71.2
COCCN1CCN(CCS(=O)(=O)c2cccc(OC)c2)CC1	92.8
CCCN(Cc1nnnn1C1CC1)CC1COc2ccccc2O1 (stereo not drawn)	-16.6
CC(C)(C)c1ccc(OCC(=O)O)c(CN2C[C@H]3CC(O)C[C@H]3C2)c1 (stereo partly drawn)	40.55
Cc1nc(N(C)C)nc(N2CCC3(CC2)CNC(=O)O3)c1C	-12.1
O=C(c1ccccc1)N1CC2(CCNC2)OCc2ccccc21 (stereo not drawn)	-0.621
Cc1noc(C)c1CCC(=O)N1CCn2cccc2C1C (stereo not drawn)	-19.7
OCCOc1ccc(NCc2cccnc2)cn1	59.5
Cc1cc(C(=O)N2CC[C@@H]3CN(c4ncccn4)CCO[C@@H]3C2)c(C)o1	33.5
Cc1nnc(CN2CCOC(c3ccc(Cl)c(Cl)c3)C2)o1 (stereo not drawn)	15.9

Compound	INHIBITION [%]
CC[C@H](C)[C@H](NC(=O)Cn1ccc2ccc(F)cc21)C(=O)OC	-24.6
CC(C)C(C)N(C)C(=O)COc1ccccc1C#N (stereo not drawn)	16.8
Cn1ccnc1CNC(=O)N(CCCO)C1CCc2ccccc21 (stereo not drawn)	8.05
Cc1nn(C)c(C)c1C1CCCN1C(=O)c1ccc(C(N)=O)s1 (stereo not drawn)	22.8
CCn1ccnc1CN(C)c1cc(N(C)C)ncn1	57.3
Cc1ccnc(SCC(=O)Nc2csc3nc(=O)c(C)nn23)n1	72.8
Cc1ccc(N(CCC#N)C(=O)CN2CCCC2c2ccsc2)cc1 (stereo not drawn)	3.45
COCCN1CCCC2(CCN(Cc3noc(C4CCCC4)n3)C2)C1=O (stereo not drawn)	9.56
CCc1nc(N2CCCC(CCCOC)C2)c2cnn(C)c2n1 (stereo not drawn)	49.4
CCC(C(=O)NCc1ccn(-c2ccc(F)cc2)n1)N1CCCC1=O (stereo not drawn)	2.82
CCOCc1ccc(CNC(=O)N2CCC(C(N)=O)C2)cc1 (stereo not drawn)	25.6
O=C(Nc1ccc(F)cc1)N1C[C@@H]2C[C@H](C(=O)N3CCCC3)[C@H](C1)O2	7.67
CCN1CCCN(S(=O)(=O)c2cc3ccccc3o2)CC1	46.6
Cn1cccc1C(=O)NCc1cnc2n1CCN(CC1CCOCC1)C2	20.4
Fc1cnc(N2CC[C@@H]3O[C@H](COCc4ccccn4)CC[C@@H]32)nc1	-21.7
CN1CCN(C(=O)c2cnn(-c3ccccc3Cl)c2)CC1	14.1
Cc1cccnc1NC(=O)C1CSc2ncc(C)c(=O)n2C1 (stereo not drawn)	-4.99
CCc1nc(CN(C(C)=O)C2CCN(CC3CCOCC3)C2)no1 (stereo not drawn)	17.4
O=S(=O)(Nc1ccc2c(c1)OCCO2)N1CCCCC1	8.44
CC(C)S(=O)(=O)N1C[C@@H](c2ccccc2)[C@H]2[C@H]1CCCCCN2C	16.5
O=c1nc(CNc2ccccc2)[nH]n1Cc1ccccc1	-31.6
CCn1cc(C(=O)N2CCCC(c3nccs3)C2)cn1 (stereo not drawn)	56
Cc1cc(-c2cnc(NC3CCCC3)nc2-c2ccoc2C)on1	78.5

Compound	INHIBITION [%]
CCc1cnc(CN(C(C)=O)C2CCN(CC3(O)CCCCC3)C2)o1 (stereo not drawn)	5.9
c1cnc(N2CCCC3(CCN(c4ncccn4)C3)C2)nc1 (stereo not drawn)	44.8
CC(=O)N1CCc2cc(C(=O)O)c(-c3ccsc3)nc2CC1	11.3
CCN(CC)[C@@H]1CN(C(=O)c2ccc(C#N)cc2)[C@@H]2CCCO[C@H]12	73.6
CN(C)[C@@H]1CCN(C(=O)Cc2cccs2)[C@H]1Cc1cnn(C)c1	-16.7
O=C(NC1CCS(=O)(=O)C1)N1CCN(c2cnccn2)CC1 (stereo not drawn)	33
O=C(CCn1ncc2c(Cl)cccc21)NCC1CC1	68.9
NC(=O)C1CCN(C(=O)c2ccc(OCc3cscn3)cc2)CC1	56.85
O=C(CO)N1CCCC2(CCC(=O)N(CC3CC3)C2)C1 (stereo not drawn)	33
O=C(CN1CCc2sccc2C1)Nc1nccs1	-41.6
Cc1cnn(CC2CN(CCCS(C)(=O)=O)CCO2)c1 (stereo not drawn)	-12.1
O=C(Nc1ccccc1OCCc1ccccn1)N1CCOCC1	-98.1
Cc1cc(N)nc(C2(C)CCCN2C(=O)c2cnccn2)n1 (stereo not drawn)	17.1
CN(C)CCN1CCC2(CCN(C(=O)c3ccc(F)cc3)CC2)C1=O	56.6
COCC1c2c(cnn2CC2CC2)CCN1Cc1nccs1 (stereo not drawn)	7.11
O=C1CC2(CCCCN2C(=O)Cc2ccccc2)CN1c1cccnc1 (stereo not drawn)	70.1
O=S(=O)(C1CC1)N1CCn2c(Cn3cccn3)cnc2C1	41
CCCS(=O)(=O)N1CCC(c2ccc(OC)cc2)CC1	67.8
CN1CCN(C2COC3(CCN(Cc4cccs4)CC3)C2)CC1 (stereo not drawn)	1.94
O=C(CCc1nccs1)N1CCCC(n2ccnc2)C1 (stereo not drawn)	-1.14
COc1ccccc1C(=O)NS(=O)(=O)c1cncc(Br)c1	28.3
c1cnc(N2CCC3(CCN(CC4CCOCC4)CC3)C2)nc1	5.67
